Screening results deposited in PubChem by National Center for Advancing Translational Sciences (NCATS).
FMDV inh: blocks foot and mouth disease virus; FMDV antiviral cell-based qHTS; Potency, µM (top dose mostly 57.9 µM), without a hit: at the top dose activity change, negative = inhibition, actives largely listed as inhibitors; hit rate 1.2% among 410,000; AID 1159524; calls by dose curve; tested in HEK293T cells; also: read-out not given here; potency is read from the fitted curve at half-maximal effect; nearly all actives have a fitted effect of over 45% in size
HCMV antiviral: blocks human cytomegalovirus replication | HFF cells, HCMV-luciferase reporter, 72 h; active compounds read low | activity change, negative = inhibition, % at 57.5 µM | hit rate 4.5% among 410,000 | AID 1259415; in the data active = activity change below about -60%; inconclusive = no clear call, values can overlap the other calls; inactive = above about -39%
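Human foreskin fibroblasts infected with luciferase-reporter HCMV at MOI 1 PFU/cell, compounds at two doses. Luciferase measured 72 h post infection; normalized to buffer-only basal and Salinomycin (10uM) controls.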
HCV inhibitor: HCV inhibition. hit rate 3.4% among 340,000. AID 651820. Potency, µM (doses to about 41.8 µM), without a hit: at the top dose activity change, negative = inhibition, actives largely listed as inhibitors. Huh7.5.1 HCVcc-Cre infection, luciferase reporter, 44 h; active = well fitted inhibition curve with a large enough effect; inconclusive = small, poorly fitted or top-dose-only effect, or another doubt; inactive = no such curve, though single readings can be large or run the other way; also: potency is read from the fitted curve at half-maximal effect
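Whole-lifecycle infectious HCVcc-Cre system; cells 1,000/well, compound then virus (~0.5 moi) added 4 h after plating, 44 h culture. Luciferase read 15 sec following 15 min substrate incubation, room temp.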
MARV entry inh: Marburg virus entry inhibition; Marburg virus pseudotyped entry inhibition, cell reporter; Potency, µM (top dose mostly 37.8 µM), without a hit: at the top dose activity change, negative = inhibition, most hits filed as inhibitors; hit rate 1.8% among 300,000; AID 540276; calls by dose curve; tested in HEK293 cells; also: potency is read from the fitted curve at half-maximal effect
LASV entry inh: blocks Lassa virus binding to or entry into cells; Potency, µM (highest dose often 37.9 µM), without a hit: at the highest dose activity change, negative = inhibition, hits mostly inhibitors; Lassa virus pseudotype entry inhibition, cell reporter; hit rate 1.2% among 300,000; calls by dose curve; tested in HEK293 cells; also: potency is read from the fitted curve at half-maximal effect; nearly all actives have a fitted effect of over 50% in size
An asterisk follows results filed as active; ? = inconclusive; . = no result given; ! = a repeat was not active; [ ] = dose if it differs, or a comment. Rows were chosen to be rich in hits. Some 7.9% of all compounds tested hit in one or more screens of this group. % is scaled to controls: 0 for no effect and ±100 for the full control effect.

SMILES	FMDV inh	HCMV antiviral	HCV inhibitor	MARV entry inh	LASV entry inh
CC(=O)N1CCc2cc(S(=O)(=O)CCC(=O)N3CCN(c4cc(C)ccc4C)CC3)ccc21	?	?	-12.3%	8.1%[46.1 µM]	-0.1%[46.1 µM]
COc1ccc([C@H]2C[C@H](c3ccccc3)Nc3nc(N)nn32)cc1	.	.	.	0.5%	.
CCC(=O)Nc1sc2c(c1C#N)CCC2	7.1%	5.1	-21.5%	1.4%[46.1 µM]	.
COc1cc(/C=N/NC(=O)c2nnn(-c3nonc3N)c2C)ccc1OCc1ccc(Cl)cc1	28.4%	-60.5*	.	.	.
CCN(CC)c1nn2c(=O)c(C(=O)NCCc3ccccc3C)cnc2s1	-20.0%	7.5	.	.	3.0%[46.1 µM]
COC(=O)CNC(=O)c1ccc(F)cc1	-4.0%	-6.6	3.1%	-6.3%	17.5%
Fc1ccc(NC(=S)Nc2ccc(Cl)cc2)cc1	19.0%	-78.4*	-3.2%	-11.0%[46.1 µM]	6.8%[46.1 µM]
CCOc1ccc(N(C(=O)c2ccc(OC)cc2)S(=O)(=O)c2ccc3c(c2)n(C)c(=O)n3C)cc1	-3.4%	-28.7	.	?	?
Cc1ccccc1CNC(=O)c1ccc(CS(=O)Cc2ccc(Cl)cc2)o1 (configuration not stated)	-7.0%	13.0	.	.	-1.0%[46.1 µM]
O=C(NNC(=O)c1ccccc1OCc1ccc(F)cc1)c1ccccc1O	-21.8%	-94.8*	6.31µM*	?	?
CCc1ccccc1NC(=S)N(CCN(C)C)C(C)c1ccccn1 (configuration not stated)	-0.6%	7.6	22.4µM*	-18.3%	13.3%
CN(c1ccc(C(=O)Nc2nccs2)cc1)S(=O)(=O)c1ccccc1	?	?	?	?	-28.4%
NNC(=O)[C@@H]1C[C@@H]1c1ccccc1	-19.5%	12.8	3.0%	-1.6%	1.9%
COc1ccc(S(=O)(=O)N2CCOC2CNC(=O)C(=O)NCCc2ccccc2OC)cc1 (configuration not stated)	0.0%	-28.7	?	.	.
O=C(CSc1ccc(-c2ccccn2)nn1)Nc1ccc(F)c(F)c1	-28.5%	-90.1*!	10µM*	-22.6%	?
O=C(NCc1ccco1)C(c1cccs1)N(Cc1ccccc1)C(=O)Cn1nnc2ccccc21 (configuration not stated)	-1.8%	-62.4*	-13.7%	-13.5%	-15.2%
O=C(Cc1ccccc1)NN1C(=O)C2C3C=CC(C4CC34)C2C1=O (configuration not stated)	1.9%	25.9	26.0%	17.7%	3.0%
COc1ccc(Br)cc1S(=O)(=O)N(CC(=O)N1CCN(C)CC1)c1ccccc1	-13.7%	-19.8	-15.5%	-10.7%	-20.2%
COc1ccc(NC(=O)c2ccco2)cc1NC(=O)C(C)Oc1ccc(Cl)cc1Cl (configuration not stated)	?	-80.1*	.	?	?
CC(C)(C)NCC(O)C1=C(Cl)CCCC1 (configuration not stated)	.	.	.	15.5%	.
Cc1ccc(S(=O)(=O)N2CCC(=O)N(C(COCc3ccccc3)Cc3ccccc3)CC2)cc1 (configuration not stated)	-15.9%	-9.1	-8.1%	27.6%	-5.4%
CCN1CCN(CCc2nc3cc(NC(=O)COc4ccc(Cl)cc4)ccc3n2C)CC1	-18.0%	-38.1	?	.	.
COc1ccc(C(=O)Nc2nc(CC(=O)NCCc3ccccc3)cs2)cc1	-4.6%	33.8	10µM*	-42.3%	-1.7%
Cc1ccc(NC(=O)C2COc3ccccc3O2)nc1 (configuration not stated)	-3.6%	85.9	20.5%	20.4%[46.1 µM]	?
COc1ccc(C(=O)CSc2nccn2C)c(OC)c1	52.5%	89.8	-1.7%	.	.
SMILES	FMDV inh	HCMV antiviral	HCV inhibitor	MARV entry inh	LASV entry inh
Cc1cc(N)n2nc(C(F)(F)F)nc2n1	-0.9%	-91.6*	10.7%	7.3%[46.1 µM]	6.1%[46.1 µM]
Cc1nc2scc(C)n2c(=O)c1S(=O)(=O)Nc1ccc(N2CCN(S(C)(=O)=O)CC2)cc1	?	-83.4*!	?	?	-17.0%[46.1 µM]
CN(C)c1cccc(Nc2cc3[nH]c(-c4cccc(F)c4)cc3cn2)c1	.	-26.5	.	.	.
Cc1ccc(S(=O)(=O)N2CCC(=O)N(C(COCc3cccc(C(F)(F)F)c3)Cc3ccccc3)CC2)cc1 (configuration not stated)	-12.6%	0.6	10µM*	?	?
c1ccc(C[n+]2cccc3c4ccccc4ccc32)cc1	?	-93.9*	?	?	7.08µM*
O=C(NC(=S)Nc1cccc([N+](=O)[O-])c1)C1CCCCC1	7.4%	43.6	-2.1%	10.3%[46.1 µM]	3.5%[46.1 µM]
COC(=O)c1cc(C)[nH]c2c(C)cc3nc4ccccc4c3c12	?	31.1	10µM*	?	21.7%[46.1 µM]
O=C(N/N=C/c1cccc(F)c1)c1c(O)c2ccccc2[nH]c1=O	4.6%	-37.4	12.6µM*	1.1%	3.0%
CCSc1nc(-c2ccccc2)nc(C(Cl)Cl)n1	-17.1%	-82.4*	?	.	.
CCn1cc(CN2CCCC(CO)(Cc3ccc(F)cc3)C2)c2ccccc21 (configuration not stated)	-21.9%	-63.6*	15.8%	?	-23.7%[46.1 µM]
COc1ccc(C=O)cc1COc1ccccc1F	?	-34.4	8.9%	?	?
Cc1cc(Cl)ccc1OCC(=O)Nc1cccc(S(=O)(=O)N2CCCC2)c1	-0.6%	?	7.94µM*	.	.
Cc1ccc(S(=O)(=O)N2CCC(=O)N(C(COCc3cccc(C(F)(F)F)c3)C(C)C)CC2)cc1 (configuration not stated)	?	.	-2.9%[8.37 µM]	13µM*	?
FC(F)(F)C1CCC(c2nnc(C3CCCCN3)c(C3=NCCCC3)n2)NC1 (configuration not stated)	.	.	.	16.3%	.
CCOc1ccc(C2CC(c3cccc(OC)c3OC)n3nnnc3N2)cc1Cl (configuration not stated)	-15.8%	0.6	11.2µM*	8.8%	-11.3%
COc1ccc(COCC(O)CN2CCC(C(N)=O)CC2)cc1OC (configuration not stated)	-1.2%	-25.0	10.0%	1.0%[46.1 µM]	7.0%[46.1 µM]
COCCCNC(=S)N1CCCN(c2nc3cc(C)ccc3cc2C#N)CC1	5.7%	?	?	-15.2%	?
CSc1ccccc1NC(=O)CN(C)CC(=O)NCc1ccccc1	-5.5%	-84.2*	22.2%	-15.2%	-16.5%
Cc1ccc2c(=O)cc(C(=O)N(Cc3ccc(C(C)(C)C)cc3)C3CCS(=O)(=O)C3)oc2c1 (configuration not stated)	-23.7%	-3.1	.	-26.2%[46.1 µM]	-23.1%[46.1 µM]
O=C(c1ccccc1)N1CCC(c2nc(-c3ccc(S(=O)(=O)N4CCOCC4)cc3)no2)CC1	?	-29.9	-26.9%	-24.8%	?
Cc1cccc(N2CCN(C(=O)c3ccc4c(c3)NC(=O)C(CSCc3cccc(F)c3)N4)CC2C)c1 (configuration not stated)	-26.5%	-82.8*	-18.3%	.	.
CCOC(=O)c1cnc(S[C@@H]2CC(=O)N(c3cccc(OC)c3)C2=O)nc1N	.	.	.	13.2%	.
CC(C)CN1CCN(C(=O)COC(=O)c2ccc(S(C)(=O)=O)c([N+](=O)[O-])c2)CC1	?	34.7	.	.	.
CCOc1ccc2nc(NC(=O)c3ccc(S(=O)(=O)N4CCOCC4)cc3)sc2c1	28.2µM*	-32.4	15.5%	9.1%	3.3%
CCOCCCNC(=S)N1CCCN(c2nc3cc(C)cc(C)c3cc2C#N)CC1	-10.0%	13.6	11.2µM*	?	1.1%
O[C@]1(c2ccc(F)cc2)CCNC1	.	.	.	-7.0%	.
Oc1c(CN2CCCCC2)cc(COCc2ccccc2)c2cccnc12	-28.0%	-96.3*	10µM*	?	2.24µM*
